The values that follow come from PubChem BioAssay AID796 (Columbia University Molecular Screening Center, 2007).

Hit rate of the full screen: of about 94,000 compounds, about 410 (0.44%) were called active. The entries come from a sample that favours actives as a whole. A number with no mark means an inactive call.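 Rule for the calls: active = inhibition above about 30% together with a positive call from visual inspection of the well image (limit read from the data); inconclusive = inhibition above a set limit but visual check negative; inactive = inhibition not above a set limit, visual check negative.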

A short description of this test: inhibitors of IL-1B driven NFkB p65 nuclear import, primary screen, imaging, HUVEC, IL-1B stimulus, high-content imaging (AID 796).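 Note: nuclear over cytoplasmic p65 intensity ratio measured by imaging; 0% = IL-1B stimulated DMSO wells and 100% = unstimulated DMSO wells.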 Conditions: HUVEC IL-1B NFkB p65 nuclear translocation imaging; at 2 µM; stronger effect = higher value.
Regarding `COc1ccc(C(=O)Oc2cc(/C=N/NS(=O)(=O)c3ccc(C)cc3)ccc2OC)cc1`, the inhibition (commonly the relative decrease from the control value, in per cent) was -13.4%. Under `O=C(COc1ccc(/C=N/NS(=O)(=O)c2ccccc2)cc1)NCCc1ccccc1` stands 3.5%. `Cc1nnc(SCC(=O)N/N=C/c2cn(-c3ccccc3)nc2-c2ccc(F)cc2)n1-c1ccccc1`: the inhibition is 16.3%. Regarding `O=C(CNC(=O)c1cc2c(s1)CCC2)Nc1ccccc1Br`, the inhibition was -43.6%. With `CC(C)n1c(-c2cccs2)nc2ccccc21`, the inhibition is -4.4%. For `CCOC(=O)/C(C#N)=C\c1c(C)cc(C)c(COC(C)=O)c1C`, the inhibition was 8.2%. As to `Cc1cccc(NC(=O)CSc2nnc(CCCCCNC(=O)OC(C)(C)C)o2)c1C`, the inhibition was 55.4% (active).

`COC(CNC(=O)Cn1ncc2ccsc2c1=O)OC`: the inhibition is -11.2%. Regarding `Cn1c(CC(=O)Nc2ccccc2)nnc1SCC(=O)c1ccccc1`, the inhibition was 92% (active).

On to `CC1(C)CC(=O)C=C(NCCN2CCNCC2)C1`, for which the inhibition is -15.8%.

As for `Cc1ccc(S(=O)(=O)c2c(COC(=O)c3cccc(Cl)c3)c(-c3ccccc3)nn2C)cc1`, the inhibition was -7.8%.

For the compound `Nc1ccccc1SCc1cc([N+](=O)[O-])cc2c1OCOC2`, the inhibition is -1.6%. As for `Cn1c(CNc2nc(-c3ccccc3)cs2)nnc1SCC(=O)c1ccccc1`, the inhibition is -14.8%. Consider `CC(C)(CNCC(O)c1ccccc1)N1CCOCC1` (stereo not given), for which the inhibition was -8.1%.

For `CC(=O)c1nn(-c2cccc(Br)c2)cc1C(=O)c1cccc2ccccc12`, the inhibition was -11.3%. On to `O=C(NCCCCCCCCCNC(=O)C(F)(F)F)C(F)(F)F`, for which the inhibition is 8.3%. As to `O=C(Nc1ccc(-n2ccnc2P(=O)(O)c2ccccc2)cc1)c1ccccc1Br`, the inhibition is -9.1%. In the case of `CCCCC(=O)N/N=C(\C)CC(=O)Nc1cc(Cl)ccc1OC`, the inhibition is -3.2%.

Take `Cc1cccc(NC(=O)c2cc(N3C(=O)CCC3=O)ccc2Cl)n1`: the inhibition was 32.1% (active). As to `CCOc1ccccc1NC(=O)C1CCCN(C(=O)Nc2ccccc2)C1` (stereo not given), the inhibition was 40.5% (active). In the case of `COc1cc(/C=N/O)cc(Br)c1OCc1cccc(Cl)c1`, the inhibition is -0.3%.

As for `Cc1ccc(-n2c(=O)cc(N3CCN(Cc4ccccc4)CC3)[nH]c2=O)cc1`, the inhibition is -36.5%. As for `Fc1ccc(CNc2nc3ccccc3n3nnnc23)cc1`, the inhibition is -20.9%. For `Cc1cccc(-n2nc3c(c2NC(=O)c2ccc(Br)o2)CSC3)c1C`, the inhibition is 0%. As for `COc1ccc(OCC(=O)N2CCN(C(=O)COc3ccccc3)CC2)cc1`, the inhibition is -0.4%.

For the compound `CCOC(=O)C1Sc2[nH]c(=O)sc2C(c2ccc(Cl)cc2)C1C(=O)OCC` (stereo not given), the inhibition is -11%. Under `CCN(CC)CCNc1ccc(Cl)cc1[N+](=O)[O-]` stands -11.6%; under `CCOCC(=O)Nc1sc2c(c1C(=O)OCC)CCCC2`, 31.1% (active). On to `O=C(CSc1nc(C2CC2)nc2ccccc12)Nc1ccc2c(c1)OCCO2`, for which the inhibition is 4.6%. As for `Cc1cc(C)c2nc(NC(=O)c3ccc4c(c3)OCO4)sc2c1`, the inhibition is 9%. As for `Cc1n[nH]c(=O)n1-c1ccc(Oc2ccccc2)cc1`, the inhibition is 3.9%. As for `CCCNC(=S)NC1CC2CCCC(C1)N2CC(C)C` (stereo not given), the inhibition is -10.2%. `O=C(NC1CCN(C(=S)NCc2ccco2)CC1)c1ccc(F)cc1`: the inhibition was -2.5%. `COc1ccc(S(=O)(=O)N2CCOCC2)c(C)c1C`: the inhibition is -1.9%. Regarding `O=C1NC(c2cc3c(cc2Cl)OCO3)Oc2ccccc21` (stereo not given), the inhibition was -2.5%. Consider `O=C(NCc1ccccc1Cl)c1csc2c1CCCCC2`, for which the inhibition was 6.8%. For the compound `Cc1cc(=O)[nH]c(SCc2cccc(F)c2)n1`, the inhibition is -8.1%. Turning to `CC1(C)CC(=O)C=C(NCCCNC2CCCCC2)C1`, the inhibition was 0%. Under `O=S1(=O)C=C(SCCN2CCCC2)c2ccccc21` stands -1.4%; under `Cc1nc2c(-c3ccc(F)cc3)c(C)nn2c(C)c1CCC(=O)NCc1ccco1`, 8.1%. Under `CC(=O)Nc1ccc(C(=O)CSc2nnc(Cc3ccccc3)o2)cc1` stands -5.2%; under `CN(NC(=O)c1ccccc1)c1nc2ccccc2nc1C(F)(F)F`, 12.5%; under `N#Cc1ccc(-c2ccc(F)cc2)nc1Sc1ccccc1`, 0%. As to `COc1ccc(CNCCCO)cc1OC`, the inhibition is 2.4%. Consider `COc1nc(-c2ccc(Cl)cc2)ccc1-c1noc(-c2cccs2)n1`, for which the inhibition is -5.8%. Regarding `CN(C)c1ccnc(Oc2ccc(F)cc2)c1C#N`, the inhibition is -4.4%. Turning to `COc1ccc(C(=O)c2c(C)oc3cc([N+](=O)[O-])c(O)c([N+](=O)[O-])c23)cc1`, the inhibition is -48.7%. As to `c1ccc(C(c2ccccc2)N2CCN(Cc3nnnn3C3CCCCC3)CC2)cc1`, the inhibition is 10.8%. On to `CCOC(=O)c1c(NC(C)=O)sc2c(O)c(Br)ccc12`, for which the inhibition was -8%. Regarding `CCCOc1ccccc1C1CC(=O)Nc2cc3c(cc21)OCO3` (stereo not given), the inhibition was -2.7%.

As to `S=c1[nH]nc(-c2ccco2)n1/N=C/c1ccc(Br)s1`, the inhibition is -1.5%. Take `CC(C)(C)NC(=O)COc1ccc(CNc2ccc3[nH]c(=O)[nH]c3c2)cc1`: the inhibition is 6.7%. With `COc1cccc(/C=N/NC(=O)c2cccc([N+](=O)[O-])c2)c1OS(=O)(=O)c1ccc(C)cc1`, the inhibition is 1.2%. Under `CCOc1ccc(S(=O)(=O)Nc2nc3cc(OC)ccc3s2)cc1` stands -6%; under `O=C1c2ccccc2C(=O)N1CCC(c1ccccc1)c1ccco1` (stereo not given), -2.1%; under `c1ccc(-n2nc3ccccc3n2)cc1`, 18%.

As for `COC(=O)C(NC(=O)c1ccc(OC)cc1)(Nc1ncc(S(=O)(=O)c2ccc([N+](=O)[O-])cc2)s1)C(F)(F)F` (stereo not given), the inhibition is 10.1%. As to `CC1(C)CC(=O)C=C(NCCCN2CCCC2=O)C1`, the inhibition was 99.7% (active).

On to `O=C(COc1ccc2ccccc2c1)N1CCN(C(=O)c2cccs2)CC1`, for which the inhibition is 12.1%. Regarding `CC(C)CNS(=O)(=O)c1ccc(OCC(=O)Nc2ccc3c(c2)OCO3)c(Cl)c1`, the inhibition was -10.8%.

With `Cc1ccc(C)n1-c1ccncc1`, the inhibition was 34.7% (active). Consider `CN(CC(=O)Nc1cccc2c1CCCC2)S(=O)(=O)c1ccc(Cl)cc1`, for which the inhibition was 8.4%. As for `Cc1ccc(S(=O)(=O)N(C)C2(C)CCS(=O)(=O)C2)cc1` (stereo not given), the inhibition is -19.1%. For `COc1cc(C(=O)NC(=S)NCc2ccco2)cc(OC)c1OC`, the inhibition was -3.4%.

`O=[N+]([O-])c1ccccc1OCCCCN1CCCCC1`: the inhibition was 1.7%.
